# The supplement of paper PMC10933113
# Structures can show the parent of a compound that is named as a salt. ± gives the uncertainty stated by the source.
# Test system: THP-1
# Assay: CD86 surface expression induction over DMSO control (% over DMSO); higher = stronger dendritic cell activation
# Conditions: exposure time: 24 h
# Description: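 hCLAT-like CD54 and CD86 surface expression on THP1 cells after 24 h exposure at a single concentration (highest non-cytotoxic concentration, or 100-200 µM if not cytotoxic). Flow cytometry (iQue) was run on 5,000 live cells.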
row,Compound,CD86 surface expression induction
1,CCCOc1ccc2[nH]c(NC(=O)OC)nc2c1 [Oxibendazole] (100 µM),-3.54 ± 40
2,Nc1ccc2cc3ccccc3cc2c1 [2-Aminoanthracene] (200 µM),-10.7 ± 9.7
3,C=C1CC[C@H](O)C/C1=C/C=C1\CCC[C@]2(C)[C@@H]([C@H](C)/C=C/[C@H](C)C(C)C)CC[C@@H]12 [Ergocalciferol*] (100 µM),74 ± 130
4,"O=C(O)c1cc(O)c2ccccc2c1O [1,4-dihydroxy-2-naphthoic acid*] (10 µM)",290 ± 51
5,O=c1cc(-c2ccccc2)oc2ccccc12 [Flavone] (200 µM),16.4 ± 4.7
6,Clc1ccccc1-c1nc(-c2ccncc2)no1 [Pifexole] (100 µM),3.84 ± 13
7,C=CC(=O)OCCOC(=O)CCC(=O)O [4-[2-(Acryloyloxy)ethoxy]-4-oxobutanoic acid] (200 µM),-12.9 ± 36
8,CCCCCCCCCCCCCC[N+](C)(C)C [Tetradonium bromide] (10 µM),53 ± 19
9,Clc1ccc(C(Cn2ccnc2)OCc2c(Cl)cccc2Cl)c(Cl)c1 (stereo not given) [Isoconazole] (100 µM),76.1 ± 95
10,Cc1ccc(N)cc1O [5-Amino-2-methylphenol] (200 µM),-0.96 ± 6.3
11,CC1=C(/C=C/C(C)=C\C=C\C(C)=C\C(=O)O)C(C)(C)CCC1 [9-cis Retinoic acid] (100 µM),5.14 ± 16
12,Oc1ccc(/C=C/c2cc(O)cc(O)c2)cc1 [Resveratrol] (100 µM),-3.05 ± 3.9
13,"CC(C)(C)c1cc(O)c(C(C)(C)C)cc1O [2,5-Di-tert-butylbenzene-1,4-diol] (100 µM)",6.5 ± 4.4
14,O=c1n(CC2CO2)c(=O)n(CC2CO2)c(=O)n1CC1CO1 (stereo not given) [Triglycidyl isocyanurate] (10 µM),0.85 ± 1.2
15,O=C(/C=C/C=C/c1ccc2c(c1)OCO2)N1CCCCC1 [Piperine] (100 µM),-4.64 ± 6.3
16,O=C(O)c1cn(C2CC2)c2cc(N3CCNCC3)c(F)cc2c1=O [Ciprofloxacin] (100 µM),-5.55 ± 6.9
17,COc1cccc2c1C(=O)c1c(O)c3c(c(O)c1C2=O)C[C@@](O)(C(=O)CO)C[C@@H]3O[C@H]1C[C@H](N)[C@H](O)[C@H](C)O1 [Doxorubicin*] (10 µM),218 ± 96
18,"c1ccc(-c2ccccn2)nc1 [2,2'-Dipyridyl] (200 µM)",0.3 ± 28
19,N=C(N)NN=C(/C=C/c1ccc([N+](=O)[O-])o1)/C=C/c1ccc([N+](=O)[O-])o1 [Nitrovin] (10 µM),88.4 ± 21
20,CC(=O)Oc1ccc(C2(c3ccc(OC(C)=O)cc3)C(=O)Nc3ccccc32)cc1 [Oxyphenisatin acetate] (100 µM),6.01 ± 7.9

row,Compound,CD86 surface expression induction
1,CC(C)=CCOc1ccc(/C=C/C(=O)c2ccc(OCC=C(C)C)cc2OCC(=O)O)cc1 [Sofalcone] (100 µM),-6.95 ± 7.2
2,O=C1c2cccc(O)c2C(=O)c2c(O)cccc21 [Danthron] (100 µM),6.93 ± 0.81
3,CC(C)CC(NC(=O)OCC1c2ccccc2-c2ccccc21)C(=O)O (stereo in doubt) [N-(9-Fluorenylmethoxycarbonyl)-L-leucine] (100 µM),-11.4 ± 2.7
4,O=C(NS(=O)(=O)/C=C/c1ccccc1)c1ccc(F)cc1Cl (200 µM),-3.08 ± 4.4
5,CCCCC1C(=O)N(c2ccccc2)N(c2ccc(O)cc2)C1=O (stereo not given) [Oxyphenbutazone] (10 µM),24.6 ± 15
6,[Cl][Bi]([Cl])([c]1ccccc1)([c]1ccccc1)[c]1ccccc1 [Triphenylbismuthine dichloride] (10 µM),53 ± 6.3
7,CC(=O)C1(C)CC2=C(CCCC2(C)C)CC1C (stereo not given) (100 µM),9.62 ± 13
8,CO[C@@]12[C@H](COC(N)=O)C3=C(C(=O)C(C)=C(N)C3=O)N1C[C@@H]1N[C@@H]12 [Mitomycin C] (100 µM),60.5 ± 16
9,O=C(CS)Nc1ccccc1 [Thioglycolic acid anilide] (300 µM),34.4 ± 2
10,C/C=C/C=C/CCCCCCCO [Codlelure] (200 µM),-13 ± 6
11,CCC1OCC(COc2ccc(Oc3ccccc3)cc2)O1 (stereo not given) [Diofenolan] (10 µM),-18.9 ± 5.4
12,CC(C)C[C@H](NC(=O)[C@H](Cc1ccccc1)NC(=O)c1cnccn1)B(O)O [Bortezomib] (10 µM),107 ± 8.1
13,"CC(C)=CCC/C(C)=C\CO [(2Z)-3,7-Dimethylocta-2,6-dien-1-ol] (200 µM)",6.83 ± 19
14,COc1cc(/C=C2\CCC/C(=C\c3ccc(O)c(OC)c3)C2=O)ccc1O [Cyclovalone] (10 µM),-7.37 ± 5.9
15,CCCSS/C(CCO)=C(/C)N(C=O)Cc1cnc(C)nc1N [Prosultiamine] (10 µM),-13 ± 4.4
16,"Cc1c2ccccc2c(C)c2c1ccc1ccccc12 [7,12-Dimethylbenzanthracene] (10 µM)",47.5 ± 61
17,C#CCN(C)CCCOc1ccc(Cl)cc1Cl [Clorgyline hydrochloride] (100 µM),-4.71 ± 3.7
18,Cc1ccc(O)c2ncccc12 [Tiliquinol] (10 µM),43.2 ± 60
19,C=CC(=O)OCCn1c(=O)n(CCOC(=O)C=C)c(=O)n(CCOC(=O)C=C)c1=O (10 µM),14.2 ± 10
20,"CCCCCCCCCCC=CC1CC(=O)OC1=O (stereo not given) [3-(Dodecenyl)dihydro-2,5-furandione] (200 µM)",-8.58 ± 3
